These results are taken from PubChem BioAssay AID2577 (National Center for Advancing Translational Sciences (NCATS), 2010).

Values without a mark were called inactive. Calls come from the whole dose curve; as a rule, active = well fitted curve in the direction sought with a large enough effect; inactive = no such curve, though single readings can be large or run the other way.

The assay addresses Lysosomal alpha-glucosidase (Homo sapiens) (UniProt P10253). In words: qHTS Assay for Inhibitors and Activators of N370S glucocerebrosidase as a Potential Chaperone Treatment of Gaucher Disease: Alpha-Glucosidase Counterscreen. The note with it: purified human alpha-glucosidase, 4MU-alpha-glucoside fluorescence. The text has this:
NIH Chemical Genomics Center [NCGC] NIH Molecular Libraries Probe Production Centers Network [MLPCN] MLPCN Grant: MH086442-01 Assay Submitter (PI): Wei Zheng Glucocerebrosidase (GC) catalyzes the hydrolysis of beta-glucocerebroside to glucose and ceramide in lysosomes. Mutations in the glucocerebrosidase gene result in Gaucher disease, an autosomal recessive lysosomal storage disorder. Many of the mutations encountered in patients with Gaucher disease are missense alterations that may cause misfolding, decreased stability and/or mistrafficking of this lysosomal protein. […] These inhibitors include iminosugar analogs and three non-iminosugar inhibitors identified from a previous HTS of 62,000 compounds with the wild type recombinant enzyme. However, the enhancement of enzyme activity by the chaperone action of an enzyme inhibitor must be balanced against the direct inhibition of the enzyme. An enzyme activator could also function as a chaperone by binding to the enzyme and helping to correct its misfolding and mistrafficking. While activators for GC have not yet been identified, they may have better therapeutic potential than inhibitors. Therefore the discovery and development of chemical activators may provide a new strategy for the chaperone therapy. To characterize compound selectivity, selected hits from the primary screen were screened against purified alpha-glucosidase, a related sugar hydrolase. Alpha-glucosidase is responsible for hydrolysis of terminal, non-reducing 1,4-linked alpha-D-glucose residues with release of alpha-D-glucose.
NCGC Assay Protocol Summary: This is a fluorogenic enzyme assay with 4-methylumbelliferyl-alpha-D-[…] as the substrate and human alpha-glucosidase as the enzyme preparation. Upon the hydrolysis of this fluorogenic substrate, the resulting product, 1. 4-methyllumbelliferone, can be excited at 365 nm and emits at 440 nm which can be detected by a standard fluorescence plate reader. Data were normalized to the controls for basal activity (without enzyme) and 100% activity (with enzyme). The AC50 values were determined from concentration-response data modeled with the standard Hill equation. Assay buffer: 50 mM citric acid (titrated with potassium phosphate to pH 5.0), 0.005% Tween-20, pH 5.0. (pH 5.0 is an optimal condition for this enzyme assay) 1536-well assay protocol for the human alpha-glucosidase: (1) Add 2 ul/well of enzyme (4 nM final) (2) Add 23 nL compounds in DMSO solution. The final titration was 0.7 nM to 77 uM. (3) Add 1 ul of substrate (400 uM final) (4) Incubate at room temperature for 20 min. (5) Add 2 ul stop solution (1M NaOH and 1M Glycine mixture, pH 10) (6) Detect the assay plate in a ViewLux plate reader (PerkinElmer) with Ex=365 nm and Em=440nm. Keywords: Alpha-glucosidase, Pompe Disease, pharmacological chaperone, chaperone therapy, high throughput screening, alpha-glucosidase inhibitor, MLSMR, MLSCN, NIH Roadmap, qHTS and NCGC
A general note: qHTS replaces the single test concentration by a dilution series.
With `COc1ccc(S(=O)(=O)N2CCN(c3nc(-c4cccs4)nc4ccccc34)CC2)cc1OC`, the max response was -12%. As to `O=S(=O)(c1cccc(Cl)c1)N1CCN(c2nc(-c3cccs3)nc3ccccc23)CC1`, the max response is -11.5%.

Consider `O=S(=O)(c1ccccc1Cl)N1CCN(c2nc(-c3ccccc3)nc3ccccc23)CC1`, for which the max response was -4.34%.

As to `CCOC(=O)c1ccc(S(=O)(=O)N2CCN(c3nc(-c4cccs4)nc4ccccc34)CC2)cc1`, the max response is -8.25%.

Regarding `O=[N+]([O-])c1cccc(S(=O)(=O)N2CCN(c3nc(-c4ccccc4)nc4ccccc34)CC2)c1`, the max response is -5.2%. As for `COc1ccc(-c2nc(N3CCN(S(=O)(=O)c4ccc(C)cc4)CC3)c3ccccc3n2)cc1`, the figure is -0.975%; as for `O=S(=O)(c1ccccc1)N1CCN(c2nc(-c3ccc(F)cc3)nc3cc(Cl)ccc23)CC1`, -8.72%.

On to `O=S(=O)(c1ccc(F)cc1)N1CCN(c2nc(-c3cccs3)nc3ccccc23)CC1`, for which the max response is -15.5%. Take `O=S(=O)(c1cccc(C(F)(F)F)c1)N1CCN(c2nc(-c3cccs3)nc3ccccc23)CC1`: the max response is -4.78%.

Consider `O=S(=O)(c1ccc2c(c1)CCC2)N1CCN(c2nc(-c3ccccc3)nc3ccccc23)CC1`, for which the max response was -9.75%. In the case of `N#Cc1ccccc1S(=O)(=O)N1CCN(c2nc(-c3ccccc3)nc3ccccc23)CC1`, the max response was -12.3%. As for `CCOc1ccc(S(=O)(=O)N2CCN(c3nc(-c4ccccc4)nc4ccccc34)CC2)cc1`, the max response is -10.9%.

For the compound `O=S(=O)(c1ccc(Cl)cc1)N1CCN(c2nc(-c3cccs3)nc3ccccc23)CC1`, the max response is -6.67%. In the case of `O=[N+]([O-])c1ccccc1S(=O)(=O)N1CCN(c2nc(-c3ccccc3)nc3ccccc23)CC1`, the max response is -3%.

Turning to `O=S(=O)(c1ccc(C(F)(F)F)cc1)N1CCN(c2nc(-c3cccs3)nc3ccccc23)CC1`, the max response was -11.2%. Consider `O=S(=O)(c1ccc2c(c1)CCCC2)N1CCN(c2nc(-c3cccs3)nc3ccccc23)CC1`, for which the max response was -7.5%. For the compound `O=S(=O)(c1ccc(OC(F)(F)F)cc1)N1CCN(c2nc(-c3cccs3)nc3ccccc23)CC1`, the max response is -3.54%.

In the case of `COc1ccc(S(=O)(=O)N2CCN(c3nc(-c4ccccc4)nc4ccccc34)CC2)cc1`, the max response is -14.8%.

Take `CCOc1ccc(S(=O)(=O)N2CCN(c3nc(-c4ccccc4)nc4ccccc34)CC2)cc1OCC`: the max response is -7.31%. As for `Cc1ccc(-c2nc(N3CCN(S(=O)(=O)c4ccc(F)cc4)CC3)c3ccc(Cl)cc3n2)cc1`, the figure is -14.5%; as for `O=S(=O)(c1ccc2c(c1)CCCC2)N1CCN(c2nc(-c3ccccc3)nc3ccccc23)CC1`, -8.51%; as for `COc1ccc(-c2nc(N3CCN(S(=O)(=O)c4ccc(F)cc4)CC3)c3ccccc3n2)cc1`, -2.56%. As for `O=[N+]([O-])c1cccc(S(=O)(=O)N2CCN(c3nc(-c4cccs4)nc4ccccc34)CC2)c1`, the figure is -3.53%; as for `Cc1ccc(S(=O)(=O)N2CCN(c3nc(-c4ccc(F)cc4)nc4cc(Cl)ccc34)CC2)cc1`, -4.96%. Consider `N#Cc1ccccc1S(=O)(=O)N1CCN(c2nc(-c3cccs3)nc3ccccc23)CC1`, for which the max response is -5.04%.

As for `O=S(=O)(c1cccc(Br)c1)N1CCN(c2nc(-c3cccs3)nc3ccccc23)CC1`, the max response was -9.65%.

Turning to `N#Cc1ccc(S(=O)(=O)N2CCN(c3nc(-c4cccs4)nc4ccccc34)CC2)cc1`, the max response is -5.53%. As for `O=S(=O)(c1ccccc1C(F)(F)F)N1CCN(c2nc(-c3cccs3)nc3ccccc23)CC1`, the figure is -3.11%; as for `NS(=O)(=O)c1ccc(S(=O)(=O)N2CCN(c3nc(-c4ccccc4)nc4ccccc34)CC2)cc1`, -7.36%; as for `O=S(=O)(c1ccc(F)cc1)N1CCN(c2nc(-c3ccc(F)cc3)nc3cc(Cl)ccc23)CC1`, -3.75%. As for `O=S(=O)(c1ccccc1Br)N1CCN(c2nc(-c3ccccc3)nc3ccccc23)CC1`, the max response is -18.6%. As to `O=S(=O)(c1ccc(F)cc1)N1CCN(c2nc(-c3cccs3)nc3cc(Cl)ccc23)CC1`, the max response was -15.8%. Turning to `O=S(=O)(c1ccc(Br)cc1)N1CCN(c2nc(-c3ccccc3)nc3ccccc23)CC1`, the max response was -1.71%. Turning to `O=S(=O)(c1ccc2ccccc2c1)N1CCN(c2nc(-c3ccccc3)nc3ccccc23)CC1`, the max response was -4.15%. As for `O=S(=O)(c1ccc(F)cc1)N1CCN(c2nc(-c3ccccc3)nc3ccccc23)CC1`, the figure is -3.53%; as for `CC(=O)c1ccc(S(=O)(=O)N2CCN(c3nc(-c4cccs4)nc4ccccc34)CC2)cc1`, -5.52%. Take `O=S(=O)(c1ccc2ccccc2c1)N1CCN(c2nc(-c3cccs3)nc3ccccc23)CC1`: the max response is -7.23%.

With `O=S(=O)(c1ccc(F)cc1)N1CCN(c2nc(-c3ccccc3)nc3cc(Cl)ccc23)CC1`, the max response is -12.7%.

Turning to `O=S(=O)(c1ccccc1C(F)(F)F)N1CCN(c2nc(-c3ccccc3)nc3ccccc23)CC1`, the max response is -7.6%. Regarding `O=S(=O)(c1ccc(Cl)cc1)N1CCN(c2nc(-c3ccc(F)cc3)nc3cc(Cl)ccc23)CC1`, the max response is -5.47%.
